# Records with an inconclusive call do not appear. Where a call stands in place of a potency, no number is given. The source made the active and inactive calls. Calls follow the shape of the dose curve; as a rule, active = well fitted cell-killing curve with a large enough effect; inconclusive = small, poorly fitted or top-dose-only effect, or effect the other way; inactive = no such curve, though single readings can be large or run the other way.
# Assay: Quantitative High-Throughput drug screen in 47 multiple myeloma cell lines against the NCATS MIPE library collection: OPM2_DSMZ cell viability assay (AID 1919872); also: nearly all actives have a fitted effect of over 30% in size
# Settings: OPM2 myeloma viability, CellTiter-Glo ATP luminescence, 48 h; series mostly up to 45.8 µM
# Procedure, shortened: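 Myeloma cell lines, 500 cells per well, exposed to MIPE 4.0 library compounds for 48 h at 37C, 5% CO2. Viability from ATP by CellTiter-Glo luminescence; normalised to DMSO (100%) and media-only (0%) wells.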
# Potency is read from the fitted curve at half-maximal effect.
row,Compound,Potency
1,COc1ccc(-c2oc3cc(OC)ccc3c2C(=O)c2ccc(C#N)cc2)cc1,inactive
2,CC(=O)NC(C)c1ccc(Oc2ccc(OC(C)C)cc2)cc1 (stereo unspecified),8.33 µM (active)
3,O=c1[nH]c(-c2ccc(C(F)(F)F)cc2)nc2c1CSCC2,inactive
4,COCCNCCCn1c(C(=O)CF)c(-c2ccc(C)cc2)c2c(N)ncnc21,inactive
5,NC(N)=NC(=O)c1nc(Cl)c(N)nc1N,inactive
6,Nc1nc2ccc(OC(F)(F)F)cc2s1,18.7 µM (active)
7,OC(CN1CCC(Cc2ccc(F)cc2)CC1)c1ccc(Cl)cc1 (stereo unspecified),inactive
8,Cc1cc2c(F)c(Oc3ncnn4cc(OC[C@@H](C)O)c(C)c34)ccc2[nH]1,23.5 µM (active)
9,Nc1nccc(-c2ccc3noc(-c4ccc(Cl)cc4)c3c2)n1,inactive
10,CC(C)(C)NCC(O)c1ccc(O)c(CO)c1 (stereo unspecified),inactive
11,NCCc1ccc(O)c(O)c1,13.2 µM (active)
12,CCCCCCCc1ccc(CCc2cccc(O)c2C(=O)O)cc1,inactive
13,NS(=O)(=O)c1cc2c(cc1Cl)NC=NS2(=O)=O,inactive
14,CCCn1c(=O)c2[nH]c(C34CC5CC3C[C@@H](C5)C4)nc2n(CCC)c1=O,inactive
15,CCN(c1ccccc1)c1cc(NC)[n+](C)c(C)n1,inactive
16,CNC[C@H](O)c1cccc(O)c1,inactive
17,NC[C@H](O)c1ccc(O)c(O)c1,inactive
18,O=C1CCc2cc(OCCCCc3nnnn3C3CCCCC3)ccc2N1,inactive
19,Cc1csc(NC(=O)c2sc3nc4c(c(C(F)(F)F)c3c2N)CCC4)n1,inactive
20,COc1cc2c(cc1OC)CN(CCc1ccc(NC(=O)c3cccc4c(=O)c5cccc(OC)c5[nH]c34)cc1)CC2,inactive
21,CN(C)c1ccc(C2Nc3ccc4ccccc4c3C3=C2C(=O)CC(C)(C)C3)cc1Br (stereo unspecified),inactive
22,Cc1cnc(Nc2ccc(OCCN3CCCC3)cc2)nc1Nc1cccc(S(=O)(=O)NC(C)(C)C)c1,inactive
23,Cn1cnc([N+](=O)[O-])c1Sc1ncnc2nc[nH]c12,0.833 µM (active)
24,CCOc1ccn(-c2ccc(F)cc2)c(=O)c1C(=O)Nc1ccc(Oc2ccnc(N)c2Cl)c(F)c1,inactive
25,CC(C)NCC(O)COc1ccc(COCCOC(C)C)cc1 (stereo unspecified),inactive
26,CCc1ccc(CCOc2ccc(CC3SC(=O)NC3=O)cc2)nc1 (stereo unspecified),inactive

# Reference: PubChem BioAssay (NCATS)
